Screens deposited in PubChem by several laboratories.
This is a sample that favours compounds with a hit; in the whole collection about 0.82% have one here.
TcdB inh – TcdB glycohydrolase inhibitors, primary screen, biochemical, single point, plate reader. Toxin B (Clostridioides difficile), P18177. TcdB glycohydrolase enzymatic assay. inhibition, % at 9.99 µM. hit rate 0.24% among 350,000. AID 652162, 2013; in the data active = inhibition above about 10%
DUSP3 inh – VHR1 phosphatase inhibitors, primary screen, biochemical, absorbance, uHTS; AID 1654, 2009; hit rate 0.52% among 290,000; Dual specificity protein phosphatase 3 (Homo sapiens), P51452; inhibition, % at 13.3 µM; recombinant VHR phosphatase, pNPP absorbance; in the data active = inhibition above about 50%
PrPC surface inh – inhibitors of human cell surface prion protein PrPC, primary screen, cell-based, TR-FRET; TR-FRET read-out; hit rate 0.43% among 370,000; inhibition, % at 13.8 µM; in the data active = inhibition above about 24%; note: 0% = median of the test wells and 100% = reference compound wells
PrPC TRFRET cf – confirmation of inhibitors of cell surface human prion protein, confirmation, cell-based, TR-FRET. shares compounds with PrPC surface inh. cell surface PrPC level. inhibition, % at 13.8 µM. hit rate 65% among 1,500; in the data active = inhibition above about 25%
LD9 tox – cytotoxicity in LD9 cells, cytotoxicity control for cell surface PrPc inhibitor project, cell-based, luminescence, high throughput | shares compounds with PrPC surface inh | luminescence viability | inhibition, % at 13.8 µM | hit rate 29% among 1,500; in the data active = inhibition above about 9.5%
The depositor's hits bear a star.

For Brc1ccc(-c2nnc3sc(CNCc4ccc5c(c4)OCO5)cn23)cc1 the results were TcdB inh 0, DUSP3 inh 2 and PrPC surface inh -9.
Cn1cnnc1SCC(=O)c1c(N)n(Cc2ccccc2)c(=O)n(C)c1=O was read as TcdB inh -3, DUSP3 inh 26, PrPC surface inh 36*, PrPC TRFRET cf 19 and LD9 tox -7.
Screening COc1ccccc1N(CC(=O)NC1CC2CCC1C2)S(=O)(=O)c1ccc(C)cc1 (configuration not stated) returned TcdB inh 2, DUSP3 inh 10, PrPC surface inh 55*, PrPC TRFRET cf 10 and LD9 tox -5.
COc1ccc(CN(C)C[C@H]2OCCCC[C@H](C)Oc3ccc(NC(=O)c4ccncc4)cc3C(=O)N([C@@H](C)CO)C[C@H]2C)cc1 was read as TcdB inh 0.
Screening CCCCCc1c(CC)ncn1CCc1ccccc1OC returned TcdB inh 1, PrPC surface inh 29*, PrPC TRFRET cf 19 and LD9 tox 22*.
COc1ccccc1C(=O)Nc1ccnn1C1CCN(CCC(C)c2ccc(C)o2)CC1 (configuration not stated) was read as TcdB inh 3, DUSP3 inh 14 and PrPC surface inh -12.
`Nc1ccc(Sc2ccc([N+](=O)[O-])cc2)cc1` gave TcdB inh 4, DUSP3 inh 31 and PrPC surface inh -14.
`C[C@@H]1CN([C@@H](C)CO)C(=O)Cc2cc(NC(=O)Cc3cn(C)c4ccccc34)ccc2O[C@H]1CN(C)S(=O)(=O)c1cccs1` gave TcdB inh 0.
Screening COc1cc(C(=O)Nc2ccc3c(c2)ncn3C)cc(OC)c1OC returned TcdB inh 1, DUSP3 inh 0, PrPC surface inh 77*, PrPC TRFRET cf 73* and LD9 tox 0.
`O=C(NC1Cc2ccccc2C1)[C@@H]1[C@@H](CO)[C@@H]2Cn3c(ccc(-c4ccccc4F)c3=O)[C@H]1N2` gave TcdB inh 0.
Screening CC(=O)c1cn(CCCCCCCn2cc(C(C)=O)c(=O)[nH]c2=O)c(=O)[nH]c1=O returned TcdB inh -1, DUSP3 inh -3 and PrPC surface inh -3.
`COCCNC(=O)C[C@H]1C[C@H]2c3cc(NC(=O)CC4CC4)ccc3O[C@H]2[C@@H](CO)O1` gave TcdB inh 0.
O=C(Nc1ccc(OC(F)F)c(Cl)c1)Nc1ccc2c(c1)OCO2 was read as DUSP3 inh -5, PrPC surface inh 29*, PrPC TRFRET cf 22 and LD9 tox 3.
O=C(Nc1ccccc1F)c1ccc(CSc2ncccn2)cc1 was read as TcdB inh 1, DUSP3 inh 19 and PrPC surface inh 15.
CNC(=O)[C@@H](NC(=O)[C@H](CC(C)C)[C@H](O)C(=O)NO)C(C)(C)C was read as PrPC surface inh 61*, PrPC TRFRET cf 65* and LD9 tox -3.
Screening C[C@H](CO)N1C[C@H](C)[C@@H](CN(C)C)Oc2cc(Br)ccc2S1(=O)=O returned TcdB inh 0.
Screening Cc1occc1C(=O)N1CCN(C(=O)C2CCCO2)CC1 (configuration not stated) returned TcdB inh 1, DUSP3 inh 12, PrPC surface inh 47*, PrPC TRFRET cf 5 and LD9 tox -2.
`O=C(CCc1ccc(O)c(O)c1)N/N=C/c1ccc2c(c1)OCO2` gave TcdB inh 1, DUSP3 inh 18 and PrPC surface inh -7.
For Cc1ccc2[nH]c3c(c2c1)CCNC3=O the results were TcdB inh 0, DUSP3 inh 1 and PrPC surface inh 6.
Screening CO[C@@H]1CN(C)C(=O)c2cc(NS(=O)(=O)CC(F)(F)F)ccc2OC[C@H](C)N(C(=O)c2ccc3c(c2)OCO3)C[C@H]1C returned TcdB inh 0.
`C[C@@H]1CN([C@H](C)CO)S(=O)(=O)c2ccc(-c3ccc(C(=O)N(C)C)cc3)cc2O[C@@H]1CN(C)C(=O)C1CCCCC1` gave TcdB inh 1.
S=c1[nH]nc(-c2ccccn2)n1/N=C/c1ccccc1 was read as TcdB inh 5, DUSP3 inh -4 and PrPC surface inh -1.
`NC1=C(Cl)C(=O)c2ccc(S(N)(=O)=O)cc2C1=O` gave TcdB inh 0, PrPC surface inh 34*, PrPC TRFRET cf 44* and LD9 tox 98*.
O=C(O)c1ccc(NC(=O)C2CC=CCC2C(=O)O)cc1 (configuration not stated) was read as DUSP3 inh 6, PrPC surface inh 31*, PrPC TRFRET cf 6 and LD9 tox -1.
For CC1CCC(NC(=O)CCC(=O)N2CC(C)Oc3ccccc32)CC1 (configuration not stated) the results were TcdB inh 1, DUSP3 inh 9 and PrPC surface inh 1.
For C=CCn1c(=O)c2ccccc2n2c(SCC(=O)O)nnc12 the results were TcdB inh 1, DUSP3 inh -12 and PrPC surface inh -1.
Screening O=C(Nc1nc(-c2ccccn2)cs1)c1cc(S(=O)(=O)N2CCOCC2)ccc1F returned TcdB inh 2 and PrPC surface inh -2.
`Cc1ccccc1-c1cnc2c(c1)C(=O)N([C@H](C)CO)C[C@@H](C)[C@H](CN(C)C(=O)CN(C)C)O2` gave TcdB inh -1.
`Cc1ccc(C(=O)Nc2ncc(Cc3ccccc3)s2)o1` gave DUSP3 inh 19, PrPC surface inh 27*, PrPC TRFRET cf 26* and LD9 tox 3.
`CNc1oc(/C=C/c2ccccc2)nc1C#N` gave DUSP3 inh -5 and PrPC surface inh -7.
N#Cc1c(-c2ccccc2)nc(SCC(=O)NC2CCCCC2)[nH]c1=O was read as TcdB inh -1, DUSP3 inh 2, PrPC surface inh 36*, PrPC TRFRET cf 39* and LD9 tox -10.
Screening O=C(NCc1cccnc1)c1ccc([N+](=O)[O-])cc1 returned TcdB inh 1, DUSP3 inh 22 and PrPC surface inh -19.
